In PubChem BioAssay AID1159580 (chemical genetic matrix, 2015):
Where “and” joins values, the source holds several entries; their conditions need not be identical. Equal entries are not always repeated. The campaign covered roughly 5,500 compounds. About 2,000 (36%) were called active. Another 18% or so got no clear call; they are omitted. Cut-off read from the data, not from the text of the source: active = normalized growth mostly below about 0.91 (no sharp cut-off); inconclusive = no clear call, values can overlap the other calls; inactive = mostly above about 0.92. This is one part of the list.

Experiment: chemical genetic growth profiling, strain panel (AID 1159580);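 note: tested at 20 µM; growth read once vehicle control cultures reached saturation at 30 °C; 1 = growth at the plate median or of vehicle wells; lower values mean less growth of the strain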
Conditions: growth OD

Measured: normalized growth

NC1CC1c1ccccc1 (stereo not drawn)
inactive: S. cerevisiae deletion strains, locus YAL013W, strain DEP1, hits give low values 1.02 | S. cerevisiae deletion strains, locus YAL040C, strain CLN3, hits give low values 0.989 | S. cerevisiae deletion strains, locus YBR021W, strain FUR4, hits give low values 1.02 | S. cerevisiae deletion strains, locus YBR229C, strain ROT2, hits give low values 1.02 | S. cerevisiae deletion strains, locus YCL029C, strain bik1, hits give low values 0.985 | S. cerevisiae deletion strains, locus YCL061C, strain MRC1 (second series), hits give low values 1.01 | S. cerevisiae deletion strains, locus YDL035C, strain GPR1, hits give low values 1.02 | S. cerevisiae deletion strains, locus YDL074C, strain BRE1, hits give low values 1.05 | S. cerevisiae deletion strains, locus YDL101C, strain DUN1, hits give low values 1.03 | S. cerevisiae deletion strains, locus YDL134C, strain PPH21, hits give low values 1.02 | S. cerevisiae deletion strains, locus YDL185W, strain tfp1, hits give low values 0.989 | S. cerevisiae deletion strains, locus YDL192W, strain arf1, hits give low values 0.988 | S. cerevisiae deletion strains, locus YDR101C, strain arx1, hits give low values 0.976 | S. cerevisiae deletion strains, locus YDR150W, strain NUM1, hits give low values 1.02 | S. cerevisiae deletion strains, locus YDR162C, strain NBP2, hits give low values 1.03 | S. cerevisiae deletion strains, locus YDR318W, strain mcm21, hits give low values 0.979 | S. cerevisiae deletion strains, locus YDR363W, strain ESC2, hits give low values 0.946 | S. cerevisiae deletion strains, locus YDR388W, hits give low values 0.981 | S. cerevisiae deletion strains, locus YDR502C, strain sam2, hits give low values 0.995 | S. cerevisiae deletion strains, locus YEL061C, strain CIN8, hits give low values 1.01 | S. cerevisiae deletion strains, locus YER002W, strain NOP16, hits give low values 1.02 | S. cerevisiae deletion strains, locus YER110C, hits give low values 0.981 | S. cerevisiae deletion strains, locus YER155C, strain BEM2, hits give low values 1.01 | S. cerevisiae deletion strains, locus YER167W, strain BCK2, hits give low values 1.01 | S. cerevisiae deletion strains, locus YGL078C, strain dbp3, hits give low values 0.988 | S. cerevisiae deletion strains, locus YGL086W, strain mad1, hits give low values 0.975 | S. cerevisiae deletion strains, locus YGL248W, strain PDE1, hits give low values 1.03 | S. cerevisiae deletion strains, locus YGR078C, strain PAC10, hits give low values 1.02 | S. cerevisiae deletion strains, locus YGR135W, strain pre9, hits give low values 0.994 | S. cerevisiae deletion strains, locus YGR229C, strain SMI1, hits give low values 1.02 | S. cerevisiae deletion strains, locus YGR252W, strain gcn5, hits give low values 0.922 | S. cerevisiae deletion strains, locus YHR030C, strain SLT2, hits give low values 1.01 | S. cerevisiae deletion strains, locus YHR079C, strain IRE1 (second series), hits give low values 0.981 | S. cerevisiae deletion strains, locus YHR094C, strain hxt1, hits give low values 0.99 | S. cerevisiae deletion strains, locus YHR129C, strain ARP1, hits give low values 1.02 | S. cerevisiae deletion strains, locus YHR200W, strain rpn10, hits give low values 0.991 | S. cerevisiae deletion strains, locus YIL066C, strain RNR3, hits give low values 1.02 | S. cerevisiae deletion strains, locus YIL073C, strain SPO22, hits give low values 0.972 | S. cerevisiae deletion strains, locus YIL125W, strain kgd1, hits give low values 0.987 | S. cerevisiae deletion strains, locus YIR030C, strain dcg1, hits give low values 0.993 | S. cerevisiae deletion strains, locus YJL095W, strain BCK1, hits give low values 1.03 | S. cerevisiae deletion strains, locus YJL134W, strain LCB3, hits give low values 1.02 | S. cerevisiae deletion strains, locus YJL168C, strain set2, hits give low values 0.988 | S. cerevisiae deletion strains, locus YJL187C, strain SWE1 (second series), hits give low values 1.02 | S. cerevisiae deletion strains, locus YJR043C, strain POL32, hits give low values 0.992 | S. cerevisiae deletion strains, locus YJR075W, strain HOC1, hits give low values 1.01 and 1.03 | S. cerevisiae deletion strains, locus YKL009W, strain mrt4, hits give low values 1.01 | S. cerevisiae deletion strains, locus YKL068W, hits give low values 0.997 | S. cerevisiae deletion strains, locus YKL085W, strain MDH1 (second series), hits give low values 1.03 | S. cerevisiae deletion strains, locus YKL085W, strain MDH1, hits give low values 1.03 | S. cerevisiae deletion strains, locus YKL190W, strain CNB1, hits give low values 1.02 | S. cerevisiae deletion strains, locus YKR001C, strain vps1, hits give low values 0.987 | S. cerevisiae deletion strains, locus YLR039C, strain RIC1, hits give low values 1.06 | S. cerevisiae deletion strains, locus YLR058C, strain SHM2, hits give low values 1.02 | S. cerevisiae deletion strains, locus YLR102C, strain apc9, hits give low values 0.996 | S. cerevisiae deletion strains, locus YLR262C, strain YPT6, hits give low values 1.05 | S. cerevisiae deletion strains, locus YLR268W, strain sec22, hits give low values 0.989 | S. cerevisiae deletion strains, locus YLR330W, strain CHS5, hits give low values 1.01 | S. cerevisiae deletion strains, locus YLR342W, strain FKS1 (second series), hits give low values 0.994 | S. cerevisiae deletion strains, locus YLR371W, strain rom2, hits give low values 0.984 | S. cerevisiae deletion strains, locus YLR418C, strain cdc73, hits give low values 0.992 | S. cerevisiae deletion strains, locus YML016C, strain PPZ1, hits give low values 1.03 | S. cerevisiae deletion strains, locus YML032C, strain rad52, hits give low values 0.975 | S. cerevisiae deletion strains, locus YML124C, strain tub3, hits give low values 0.997 | S. cerevisiae deletion strains, locus YMR078C, strain ctf18, hits give low values 0.981 | S. cerevisiae deletion strains, locus YMR223W, strain ubp8, hits give low values 0.972 | S. cerevisiae deletion strains, locus YMR263W, strain SAP30, hits give low values 1.03 | S. cerevisiae deletion strains, locus YMR307W, strain GAS1, hits give low values 0.976 and 1.01 | S. cerevisiae deletion strains, locus YNL067W, strain RPL9B, hits give low values 1.03 | S. cerevisiae deletion strains, locus YNL128W, strain TEP1, hits give low values 1.03 | S. cerevisiae deletion strains, locus YNL153C, strain GIM3, hits give low values 1.03 and 0.972 | S. cerevisiae deletion strains, locus YNL175C, strain NOP13, hits give low values 0.999 | S. cerevisiae deletion strains, locus YNL197C, strain WHI3, hits give low values 1.01 | S. cerevisiae deletion strains, locus YNL224C, strain SQS1, hits give low values 1 | S. cerevisiae deletion strains, locus YNL233W, strain BNI4, hits give low values 1.02 | S. cerevisiae deletion strains, locus YNL250W, strain rad50, hits give low values 1.01 | S. cerevisiae deletion strains, locus YNL271C, strain bni1, hits give low values 0.978 | S. cerevisiae deletion strains, locus YNL298W, strain CLA4, hits give low values 0.996 | S. cerevisiae deletion strains, locus YNL307C, strain MCK1, hits give low values 0.979 | S. cerevisiae deletion strains, locus YNL322C, strain KRE1, hits give low values 1.02 | S. cerevisiae deletion strains, locus YNR052C, strain pop2, hits give low values 0.968 | S. cerevisiae deletion strains, locus YOL006C, strain TOP1, hits give low values 1.09 | S. cerevisiae deletion strains, locus YOL147C, strain pex11, hits give low values 0.989 | S. cerevisiae deletion strains, locus YOR061W, strain CKA2, hits give low values 1.02 | S. cerevisiae deletion strains, locus YOR069W, strain VPS5, hits give low values 1.01 | S. cerevisiae deletion strains, locus YOR083W, strain WHI5 (second series), hits give low values 1 | S. cerevisiae deletion strains, locus YOR136W, strain idh2, hits give low values 0.981 | S. cerevisiae deletion strains, locus YOR144C, strain elg1, hits give low values 0.984 | S. cerevisiae deletion strains, locus YOR184W, strain ser1, hits give low values 0.976 | S. cerevisiae deletion strains, locus YOR316C, strain cot1, hits give low values 0.992 | S. cerevisiae deletion strains, locus YPL055C, strain LGE1, hits give low values 1.06 and 0.992 | S. cerevisiae deletion strains, locus YPL241C, strain CIN2, hits give low values 1.02 | S. cerevisiae deletion strains, locus YPR119W, strain clb2, hits give low values 0.994 | S. cerevisiae deletion strains, locus YPR141C, strain kar3, hits give low values 0.99 | S. cerevisiae deletion strains, locus YPR163C, strain tif3, hits give low values 0.988 | S. cerevisiae deletion strains, locus YPR167C, strain met16, hits give low values 0.985 | S. cerevisiae deletion strains, strain wtn01, hits give low values 0.988 | S. cerevisiae strains, strain wild type, hits give low values 1.01
